In PubChem BioAssay (Tox21):
Values joined by “and” are separate entries in the source; they are usually repeats but may differ in a detail not shown here. Equal values may be shown once. Records with an inconclusive call do not appear. Where a call stands in place of a potency, no number is given. More than one record can exist for a structure, and the calls need not agree. Active and inactive are the calls of the source. The call rests on the fitted dose curve; in most records, active means well fitted curve in the direction sought with a large enough effect in the repeat runs; inconclusive means weak or mixed curves; inactive means no such curve, though single readings can be large; an effect the other way counts as inactive or inconclusive.
Further: nearly all actives have a fitted effect of over 50% in size.
Potency means the concentration at half of the fitted maximal effect.

What follows are compounds tested against Cytochrome P450 1A2 (Homo sapiens) (UniProt P05177) (assay: Cytochrome P450 Family 1 Subfamily A Member 2 (CYP1A2) small molecule antagonists: luciferase reporter qHTS assay (AID 1671199)). Settings: P450-Glo CYP1A2 enzyme, luciferin luminescence, 1 h; series mostly up to 115 µM; activity change, negative = inhibition: at the top concentration.
Cytochrome P450 1A2 (Homo sapiens), sequence (P05177 whole entry, looked up): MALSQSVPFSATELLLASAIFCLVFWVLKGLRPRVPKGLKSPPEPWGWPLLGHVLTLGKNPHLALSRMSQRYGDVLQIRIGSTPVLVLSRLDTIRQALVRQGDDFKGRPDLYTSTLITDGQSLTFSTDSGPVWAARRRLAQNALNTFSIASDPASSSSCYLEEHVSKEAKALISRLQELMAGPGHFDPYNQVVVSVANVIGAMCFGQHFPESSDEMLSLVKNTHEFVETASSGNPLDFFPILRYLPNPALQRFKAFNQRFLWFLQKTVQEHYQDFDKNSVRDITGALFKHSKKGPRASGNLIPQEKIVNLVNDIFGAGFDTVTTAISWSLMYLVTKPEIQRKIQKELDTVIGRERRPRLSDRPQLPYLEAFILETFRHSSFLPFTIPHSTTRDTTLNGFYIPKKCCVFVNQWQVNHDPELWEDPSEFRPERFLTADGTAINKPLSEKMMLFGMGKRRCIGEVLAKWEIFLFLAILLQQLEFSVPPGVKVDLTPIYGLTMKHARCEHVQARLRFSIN
In short: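 Compounds were incubated with CYP1A2 and a luminogenic proluciferin substrate for 10 min at room temperature before the reaction was started with NADPH regeneration solution. After 1 h, detection reagent was added and light output, proportional to CYP activity, was recorded.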
In the case of CC(C)Cc1ccccc1, the “activity change, negative = inhibition” value is reported as -4.69% (inactive). For Cc1ccc(C(=O)O)o1, the “activity change, negative = inhibition” value was -11.5% (inactive). In the case of CCC(C)C=O (stereo unspecified), the “activity change, negative = inhibition” value is reported as -4.71% (inactive). O=C(c1cc(O)c(O)c(O)c1)c1ccc(O)c(O)c1O was tested, and the Potency was 39.8 µM (active) and 39.9 µM (active) and inactive. With CC1=CC[C@H]2C[C@@H]1C2(C)C the Potency was “inactive”. For CCCCCCCCCCCCN, the Potency was 16 µM (active) and 2.83 µM (active) and 9.08 µM (active). With C=C1C2CCC(C2)C1(C)C (stereo unspecified) the Potency was “inactive and 39.9 µM (active)”. NC(=O)/N=N/C(N)=O was tested, and the Potency was 17.9 µM (active) and 15.9 µM (active).

These compounds were tested against Voltage-gated inwardly rectifying potassium channel KCNH2 (Homo sapiens) (UniProt Q12809) (assay: Human Ether-a-go-go-Related Gene (hERG) channel small molecule antagonists: fluorescence cell-based qHTS assay (AID 1671200;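 on activity change, negative = inhibition: hERG-expressing U2OS cells given a thallium stimulus after FluxOR II dye loading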)). Settings: hERG-U2OS cells, FluxOR thallium flux fluorescence; series mostly up to 76.8 µM; activity change, negative = inhibition: at the top concentration.
Voltage-gated inwardly rectifying potassium channel KCNH2 (Homo sapiens), sequence (Q12809 whole entry, looked up): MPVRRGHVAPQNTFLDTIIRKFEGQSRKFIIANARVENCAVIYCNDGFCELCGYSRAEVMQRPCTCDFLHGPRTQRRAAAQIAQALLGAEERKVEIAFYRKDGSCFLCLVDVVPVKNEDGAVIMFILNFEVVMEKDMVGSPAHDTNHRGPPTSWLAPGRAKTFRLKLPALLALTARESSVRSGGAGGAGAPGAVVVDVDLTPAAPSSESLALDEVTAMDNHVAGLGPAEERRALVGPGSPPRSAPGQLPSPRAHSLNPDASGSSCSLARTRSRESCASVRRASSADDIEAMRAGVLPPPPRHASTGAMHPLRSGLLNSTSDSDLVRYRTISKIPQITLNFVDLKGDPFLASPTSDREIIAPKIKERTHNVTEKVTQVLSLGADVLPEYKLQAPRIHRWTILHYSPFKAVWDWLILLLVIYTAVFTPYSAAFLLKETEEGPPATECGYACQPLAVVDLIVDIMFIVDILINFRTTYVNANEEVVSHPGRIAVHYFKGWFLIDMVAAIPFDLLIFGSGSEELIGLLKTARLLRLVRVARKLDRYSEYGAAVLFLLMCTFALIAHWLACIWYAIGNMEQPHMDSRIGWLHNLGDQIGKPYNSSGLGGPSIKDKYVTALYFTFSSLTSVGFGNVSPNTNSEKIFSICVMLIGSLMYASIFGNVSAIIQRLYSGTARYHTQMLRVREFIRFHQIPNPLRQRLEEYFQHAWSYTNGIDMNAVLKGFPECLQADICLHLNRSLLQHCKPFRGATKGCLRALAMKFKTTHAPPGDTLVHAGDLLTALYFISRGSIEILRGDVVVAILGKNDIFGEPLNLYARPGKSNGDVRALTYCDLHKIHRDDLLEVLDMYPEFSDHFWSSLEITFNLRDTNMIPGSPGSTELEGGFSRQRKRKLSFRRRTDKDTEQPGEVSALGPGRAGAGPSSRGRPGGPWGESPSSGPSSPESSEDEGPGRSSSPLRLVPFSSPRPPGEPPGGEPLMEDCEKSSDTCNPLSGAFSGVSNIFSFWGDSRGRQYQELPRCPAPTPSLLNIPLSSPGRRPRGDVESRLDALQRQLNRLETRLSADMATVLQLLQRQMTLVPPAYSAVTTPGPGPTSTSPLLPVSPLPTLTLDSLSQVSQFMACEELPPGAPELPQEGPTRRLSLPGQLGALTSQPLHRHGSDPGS
In short: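 hERG-U2OS cells plated overnight at 37 C, loaded with FluxOR II dye 1 h at RT in dark; after 10 min, thallium stimulus added. Fluorescence (480/540 nm) read kinetically for 2 min at 1 s intervals.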
With Cc1ccc(C)c(C)c1 the Potency was “inactive”. With CC(=O)[C@@]1(O)CC[C@H]2[C@@H]3CCC4=CC(=O)CC[C@]4(C)[C@H]3CC[C@@]21C the Potency was “inactive”. NCCc1ccc(O)c(O)c1 was tested, and the Potency was “inactive”. In the case of CC1=C(CC(=O)O)c2cc(F)ccc2/C1=C\c1ccc(S(C)=O)cc1 (stereo unspecified), the Potency is reported as “inactive”. For O=C(O)c1cc(-c2ccccc2)nc2ccccc12, the Potency was “inactive”. ClC1=C(Cl)C(Cl)(Cl)C(Cl)=C1Cl was tested, and the Potency was “inactive”. In the case of OCC1CCCO1 (stereo unspecified), the Potency is reported as “inactive”. For CC(C)(C)C1CCC(O)CC1 (stereo unspecified), the Potency was “inactive”. For CC(C)(CO)COC(=O)C(C)(C)CO, the Potency was “inactive”. O=C1CCCCC1 was tested, and the Potency was “inactive”. In the case of CNC[C@H](O)[C@@H](O)[C@H](O)[C@H](O)CO, the Potency is reported as “inactive”. For OCC#CCO, the Potency was “inactive”. In the case of Oc1ccc2ccccc2c1, the Potency is reported as “inactive”. With NS(=O)(=O)c1cc2c(cc1Cl)NC=NS2(=O)=O the Potency was “inactive”. For Cc1cc(Cc2ccc(N)c(C)c2)ccc1N, the Potency was “inactive”. For CS(=O)(=O)c1ccc([C@@H](O)[C@@H](CO)NC(=O)C(Cl)Cl)cc1, the Potency was “inactive”. For CCCCCCCCCCC=CC1CC(=O)OC1=O (stereo unspecified), the Potency was “inactive”. In the case of S=c1nc[nH]c2nc[nH]c12, the Potency is reported as “inactive”. For CCCCCCCCCC(=O)O, the Potency was “inactive”. For C=C1CC[C@H](O)CC1=C/C=C1\CCC[C@]2(C)[C@@H]([C@H](C)/C=C/[C@H](C)C(C)C)CC[C@@H]12, the Potency was “inactive”. For CCCCOCCO, the Potency was “inactive”. For Oc1ccc(OCc2ccccc2)cc1, the Potency was “inactive”. For CS(=O)(=O)Nc1ccc([N+](=O)[O-])cc1Oc1ccccc1, the Potency was “inactive”. CCCCOCCOCCOC(=O)CCCCC(=O)OCCOCCOCCCC was tested, and the Potency was “inactive”. O=C1N=C(O)CN1/N=C/c1ccc(-c2ccc([N+](=O)[O-])cc2)o1 was tested, and the Potency was “inactive”. Cn1c([N+](=O)[O-])cnc1COC(N)=O was tested, and the Potency was “inactive”. With CCCCC(CC)COC(C)=O (stereo unspecified) the Potency was “inactive”. For OC1CCCC1, the Potency was “inactive”. CC(C)Cc1ccccc1 was tested, and the Potency was “inactive”. With Cc1ccc(C(=O)O)o1 the Potency was “inactive”. With CCC(C)C=O (stereo unspecified) the Potency was “inactive”. With O=C(c1cc(O)c(O)c(O)c1)c1ccc(O)c(O)c1O the Potency was “inactive”. CC1=CC[C@H]2C[C@@H]1C2(C)C was tested, and the Potency was “inactive”. With CCCCCCCCCCCCN the Potency was “inactive and 12.3 µM (active)”. In the case of C=C1C2CCC(C2)C1(C)C (stereo unspecified), the Potency is reported as “inactive”. NC(=O)/N=N/C(N)=O was tested, and the Potency was “inactive”.

What follows are compounds tested against Cytochrome P450 3A4 (Homo sapiens) (UniProt P08684) (assay: Cytochrome P450 Family 3 Subfamily A Member 4 (CYP3A4) small molecule antagonists: luciferase reporter qHTS assay (AID 1671201)). Settings: P450-Glo CYP3A4 enzyme, luciferin luminescence, 1 h; series mostly up to 115 µM; activity change, negative = inhibition: at the top concentration.
Cytochrome P450 3A4 (Homo sapiens), sequence (P08684 whole entry, looked up): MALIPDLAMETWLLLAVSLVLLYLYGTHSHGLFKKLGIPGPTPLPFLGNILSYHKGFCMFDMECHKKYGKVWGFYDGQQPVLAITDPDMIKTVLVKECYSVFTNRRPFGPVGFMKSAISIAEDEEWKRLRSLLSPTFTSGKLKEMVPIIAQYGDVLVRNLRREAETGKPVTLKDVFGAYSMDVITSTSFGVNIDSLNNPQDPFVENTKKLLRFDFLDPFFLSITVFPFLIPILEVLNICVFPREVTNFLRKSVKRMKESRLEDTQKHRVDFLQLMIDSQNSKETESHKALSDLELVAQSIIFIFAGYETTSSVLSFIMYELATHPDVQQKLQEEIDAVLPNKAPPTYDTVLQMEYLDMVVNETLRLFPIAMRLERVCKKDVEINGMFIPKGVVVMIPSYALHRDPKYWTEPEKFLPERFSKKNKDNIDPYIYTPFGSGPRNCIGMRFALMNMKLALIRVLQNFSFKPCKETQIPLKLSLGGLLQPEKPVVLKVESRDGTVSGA
In short: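 P450-Glo CYP3A4 luminescent assay: compounds preincubated 10 min at room temperature with enzyme and proluciferin substrate, NADPH regeneration added, 1 h room-temperature reaction, stopped with luciferin detection reagent; luminescence read after 20 min. Ketoconazole positive control.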
Cc1ccc(C)c(C)c1 was tested, and the Potency was “inactive”. NCCc1ccc(O)c(O)c1 was tested, and the Potency was “inactive”. For CC1=C(CC(=O)O)c2cc(F)ccc2/C1=C\c1ccc(S(C)=O)cc1 (stereo unspecified), the “activity change, negative = inhibition” value was 0.669% [at 52.9 µM] (inactive). With O=C(O)c1cc(-c2ccccc2)nc2ccccc12 the Potency was “inactive”. For ClC1=C(Cl)C(Cl)(Cl)C(Cl)=C1Cl, the Potency was “inactive”. For OCC1CCCO1 (stereo unspecified), the Potency was “inactive”. For CC(C)(C)C1CCC(O)CC1 (stereo unspecified), the Potency was “inactive”. CC(C)(CO)COC(=O)C(C)(C)CO was tested, and the Potency was “inactive”. For O=C1CCCCC1, the Potency was “inactive”. CNC[C@H](O)[C@@H](O)[C@H](O)[C@H](O)CO was tested, and the Potency was “inactive”. CC1=C(/C=C/C(C)=C/C=C/C(C)=C/CO)C(C)(C)CCC1 was tested, and the Potency was 18.1 µM (active) and 11.9 µM (active). With OCC#CCO the Potency was “inactive”. With Cc1cc(Cc2ccc(N)c(C)c2)ccc1N the Potency was 894 nM (active) and 2.52 µM (active). In the case of CS(=O)(=O)c1ccc([C@@H](O)[C@@H](CO)NC(=O)C(Cl)Cl)cc1, the Potency is reported as “inactive”. CCCCCCCCCCC=CC1CC(=O)OC1=O (stereo unspecified) was tested, and the Potency was “inactive”. In the case of S=c1nc[nH]c2nc[nH]c12, the Potency is reported as “inactive”. In the case of CCCCCCCCCC(=O)O, the Potency is reported as “inactive”. For C=C(C)C(=O)OCC(CC)(COC(=O)C(=C)C)COC(=O)C(=C)C, the “activity change, negative = inhibition” value was -31.2% (inactive). With CCCCOCCO the Potency was “inactive”. Oc1ccc(OCc2ccccc2)cc1 was tested, and the Potency was “inactive”. CCCCOCCOCCOC(=O)CCCCC(=O)OCCOCCOCCCC was tested, and the Potency was 20.1 µM (active) and 31.7 µM (active). In the case of Cn1c([N+](=O)[O-])cnc1COC(N)=O, the Potency is reported as “inactive”. CCCCC(CC)COC(C)=O (stereo unspecified) was tested, and the Potency was “inactive”. OC1CCCC1 was tested, and the Potency was “inactive”. For CC(C)Cc1ccccc1, the Potency was “inactive”. For Cc1ccc(C(=O)O)o1, the Potency was “inactive”. For CCC(C)C=O (stereo unspecified), the Potency was “inactive”. O=C(c1cc(O)c(O)c(O)c1)c1ccc(O)c(O)c1O was tested, and the Potency was “inactive”. CC1=CC[C@H]2C[C@@H]1C2(C)C was tested, and the Potency was “inactive”. For CCCCCCCCCCCCN, the Potency was “inactive”. In the case of C=C1C2CCC(C2)C1(C)C (stereo unspecified), the Potency is reported as “inactive”. With NC(=O)/N=N/C(N)=O the “activity change, negative = inhibition” value was -23.4% (inactive).
